The values below come from PubChem BioAssay AID652105 (National Center for Advancing Translational Sciences (NCATS), 2013).

In all, about 330,000 compounds went through this assay and about 4,100 (1.2%) were called active. Inconclusive results (about 2%) are left out. The list comes from a sample in which actives are over-represented; it also holds similar structures and randomly drawn compounds. Values without a mark were called inactive. Rule for the calls: active = max response of -50% or lower; inconclusive = between -30% and -50%; inactive = -30% or higher.
% is set by controls: 0 for no effect and ±100 for the full control effect.

Phosphatidylinositol 5-phosphate 4-kinase type-2 alpha (Homo sapiens), sequence (P48426 whole entry, looked up): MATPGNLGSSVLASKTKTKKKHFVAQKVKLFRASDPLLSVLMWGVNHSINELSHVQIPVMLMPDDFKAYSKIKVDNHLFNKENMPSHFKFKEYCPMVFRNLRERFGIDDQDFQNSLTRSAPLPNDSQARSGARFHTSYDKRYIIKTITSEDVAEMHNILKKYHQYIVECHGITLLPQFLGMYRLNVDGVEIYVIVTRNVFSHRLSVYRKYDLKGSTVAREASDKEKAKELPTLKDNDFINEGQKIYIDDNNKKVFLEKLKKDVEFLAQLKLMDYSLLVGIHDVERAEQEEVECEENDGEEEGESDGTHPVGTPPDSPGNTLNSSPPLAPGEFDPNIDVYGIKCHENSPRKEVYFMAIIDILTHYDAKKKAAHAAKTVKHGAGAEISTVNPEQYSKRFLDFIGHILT

This assay has as its target Phosphatidylinositol 5-phosphate 4-kinase type-2 alpha (Homo sapiens) (UniProt P48426). As to the kind of experiment: qHTS for Inhibitors of phosphatidylinositol 5-phosphate 4-kinase (PI5P4K). Note: value at the top dose of about 77 µM. Conditions: PI5P4Kalpha enzyme, ADP-Glo luminescence, 60 min; stronger effect = lower value. In short, it runs like this:
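Single end-point luminescence (ADP-Glo) quantified ADP from PI5P4Kalpha turnover; ATP 5 microM final, 1 h at RT, 0.1% CHAPS and 0.28 mM EGTA in HEPES pH 7.4.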
Background: qHTS replaces the single test concentration by a dilution series.
With `OC[C@@H]1CN(C2CCCC2)C[C@H](n2cnc3c(NC4CCC4)ncnc32)O1`, the max response was -2.43%.

Turning to `CCC(C(=O)Nc1c(C)cccc1C)n1c(-c2cc(C)cs2)nc2ccccc21` (stereo unspecified), the max response was 0.0253%.

Take `COc1ccc(NC(=O)C2Cc3c(-c4cccc(NC(C)=O)c4)ccnc3O2)cc1OC` (stereo unspecified): the max response was -8.09%.

With `O=[N+]([O-])c1cc(Cl)cc(/C=N/NC(=S)Nc2cc(S(=O)(=O)N3CCOCC3)ccc2Cl)c1O`, the max response is -78.8% (active).

As to `CCc1c(-c2ccc(F)cc2)ncn1Cc1cccc(-c2ccccc2)c1`, the max response is -9.99%.

`COc1ccc(CN2C[C@H]3CON(C)[C@H]3C[C@H]2c2ccc(-c3cccc(F)c3)cc2)cc1`: the max response is 18.3%.

In the case of `CC1=C(C(=O)N2CCOCC2)CC(CC(=O)NCCCN(C)C)C(=O)N1Cc1ccc(C(C)(C)C)cc1` (stereo unspecified), the max response is 1.54%.

Take `COc1ccc(-c2nc3ccc(Br)cn3c2Cc2ccc(C)cc2)cc1OC`: the max response is -8.6%.

For the molecule `O=C(NCc1cccs1)c1ccc(Br)o1`, the max response was 4.81%.

In the case of `Cc1ccc(C(=O)O)cc1-c1ccc(/C=C2\SC(=O)N(CC(=O)Nc3ccc4c(c3)OCO4)C2=O)o1`, the max response is -59.9% (active).

In the case of `CC(C)CNC(=O)C1(C)CCCN1C(=O)CSc1ccccc1` (stereo unspecified), the max response was -2.54%.

Turning to `Cc1ccc(/C=N/NC(=S)Nc2cccc(S(=O)(=O)N(C)C)c2)o1`, the max response was -3.83%.

As for `CN1OC[C@@H]2CN(S(=O)(=O)c3cccc4ccccc34)[C@H](c3ccc(N4CCCCC4)cc3)C[C@@H]21`, the max response is 7.24%.

Consider `O=C(Nc1ccc(Cl)cc1)C1Cc2c(-c3ccc4c(c3)OCO4)ccnc2O1` (stereo unspecified), for which the max response was -13.4%.

With `COC(=O)c1ccc2nc(C3CCCCC3)c(Cc3cccc(F)c3)n2c1`, the max response was -0.596%.

For the molecule `COc1ccc(NC(=O)CNC(=O)Cc2ccccc2)cc1OC`, the max response is -2.31%.

Turning to `CN(C)c1cccc(NC(=O)c2ccc(-c3ccc(F)c(F)c3)c3ccoc23)c1`, the max response was 2.45%.

For `COc1cccc(-c2ccc3c(c2)N(Cc2ccccc2OC)C(=O)C(C)S3)c1` (stereo unspecified), the max response is 20.2%.

Take `Cc1cc(NC(=O)CN2CCCC(C)C2)n(-c2nc3ccccc3s2)n1` (stereo unspecified): the max response is 14.1%.

As for `COc1ccc(-c2ccc(CN3C(CC(C)C)C(=O)N(Cc4cn(CC5CCCCC5)nn4)CCS3(=O)=O)cc2)cn1` (stereo unspecified), the max response is -0.614%.

Turning to `CCS(=O)(=O)c1cc([N+](=O)[O-])c(Sc2ccccc2N)s1`, the max response was -65.8% (active).

For the molecule `CC(=O)c1cccc(-c2cnc3c(NC=O)cc(-c4cccc(C(=O)N(C)C)c4)cn23)c1`, the max response was -9.37%.

Regarding `O=[N+]([O-])c1ccc(N2CCOCC2)cc1`, the max response is 2.48%.

On to `CCc1cc(-c2nnn(CCC3COCCO3)c2CC)ccc1-c1cn(Cc2ccc3ccccc3c2)nn1` (stereo unspecified), for which the max response is 10.5%.

`CC(=O)C1=CCC(c2ccccc2)N(S(=O)(=O)c2ccc(C)cc2)C1` (stereo unspecified): the max response was -0.133%.

Turning to `N=c1c2c3c(sc2ncn1N)CCCCC3`, the max response was 0.011%.

For `C[N+](C)(CCCCCC[N+](C)(C)CCCN1C(=O)c2cccc3cccc(c23)C1=O)CCCN1C(=O)c2cccc3cccc(c23)C1=O`, the max response was -72.8% (active).

For `CCc1nnc(NS(=O)(=O)c2ccc(NC(=O)c3cccc(OC(F)(F)C(F)F)c3)cc2)s1`, the max response is -19.6%.

On to `O=C(N/N=C/c1ccc(Cl)cc1)c1nc2ccc([N+](=O)[O-])cc2c(=O)[nH]1`, for which the max response was -60.4% (active).

Turning to `Fc1cccc(Cc2c(-c3cccc(Cl)c3)nc3ccc(Br)cn23)c1`, the max response was -13.9%.

Consider `COc1ccc(Cc2nnc(NS(=O)(=O)Cc3ccccc3)s2)cc1`, for which the max response is -3.92%.

`CC(C)C[C@H]1CN([C@@H](Cc2ccccc2)CN2CCC[C@@H]2CN2C(=O)C(=O)NC[C@@H]2Cc2ccc(O)cc2)C(=O)C(=O)N1CCc1ccccc1`: the max response was -1.65%.

For the molecule `CCOC(=O)N1C(=O)C[C@](Sc2ccc(C)cc2)(C(=O)OC)[C@H]1c1ccccc1`, the max response was 5.07%.

With `CCCCC[C@@H]1C=C(C(=O)OCC)[C@H](c2ccccc2)N1S(=O)(=O)c1ccc(C)cc1`, the max response was 8.7%.

`CN1C(=O)/C(=C/c2ccco2)SC1=Nc1cccc(C(=O)O)c1`: the max response is -16.9%.

Regarding `CCOC(=O)[C@]12CCCC=C1N(CCC1=CCCCC1)C(=O)[C@H](CC(=O)N1CCSCC1)C2`, the max response is -1.78%.

In the case of `COc1cccc(-c2cc(NC(C)=O)c3ncc(-c4cccc(C(C)=O)c4)n3c2)c1`, the max response is -0.237%.

As to `CCS(=O)(=O)C1=NSC2=NC(=O)/C(=C\c3cc(C)n(-c4cccc(OC)c4)c3C)C(=N)N21`, the max response was -20.4%.

For the molecule `Nc1ccc2nc3c(=O)[nH]c(=S)[nH]c3nc2c1`, the max response was -105% (active).

As for `O=[N+]([O-])c1ccc(N2CCSCC2)cc1O`, the max response is -3.3%.

For `Cc1cc(NC(=O)Nc2ccccc2[N+](=O)[O-])no1`, the max response is -55.9% (active).

As to `O=C(Nc1ccccc1)C1CCN(C(=O)c2ccc(Br)cc2)CC1`, the max response is -5.42%.

Turning to `Cc1cc(Br)ccc1NC(=O)CCCOc1cc(=O)n(C)c2ccccc12`, the max response was 3.17%.

With `O=C1c2cccnc2C(=O)N1Cc1cccs1`, the max response is 0.461%.

In the case of `O=C(/C=C(O)/C=C/c1ccc(O)cc1)/C=C/c1ccc(O)cc1`, the max response is -59.8% (active).

For `O=C(Nc1ccc(S(=O)(=O)Nc2nccs2)cc1)c1cc(-c2ccncc2)nc2ccccc12`, the max response was -67.1% (active).

With `O=C(NC(Cc1ccccc1)C(=O)N1CCCC(C(F)(F)F)C1)c1ccccc1` (stereo unspecified), the max response is 11.8%.

Take `CCC(C)CN1C(=O)CSCC1(C)C(=O)NCc1ccccc1` (stereo unspecified): the max response is -2.56%.

Take `CC(C)Nc1nnc(SCC(=O)c2c[nH]c3ccccc23)s1`: the max response is -3.57%.

For `Nc1nnc(SCC(=O)Nc2ccc3nc(SCC(=O)Nc4ccccc4)sc3c2)s1`, the max response is -22.9%.

For `COc1ccc(NC(=O)c2sc(=O)n(Cc3ccc(S(=O)(=O)N(C)C)cc3)c2C)cc1`, the max response was -4.44%.

With `O=C(NCc1cccnc1)c1cc(C2CCCCN2C(=O)CCc2ccccc2)on1` (stereo unspecified), the max response is -8.66%.

As to `COc1ccc(NC(=O)c2cc(-c3cc(OC)c(OC)c(OC)c3)nc3ccccc23)c(OC)c1`, the max response was 2.36%.

`S=c1[nH]nc(-c2cc(-c3ccsc3)n[nH]2)n1-c1ccccc1`: the max response was -10.2%.

`Cn1c(SCC(=O)NC2CCCCC2)nnc1-c1cc2ccccc2o1`: the max response is 1.01%.

As for `Cc1ccc(Cc2c(-c3ccccc3)nc3ccc(Cl)cn23)cc1`, the max response is 3.67%.

In the case of `CC(=O)N1Cc2cc(C(=O)NCc3cccc(F)c3)nc(-c3cccc(C4=CCCC4)c3)c2[C@H]1CCO`, the max response was -1.08%.

Regarding `CCc1nc2c(OCc3ccc(Cl)cc3Cl)cccn2c1N(C)C(=O)C(C)C`, the max response was 2.81%.

With `CCc1nc2c(OCCOc3ccc(F)cc3)cccn2c1N(C)C(=O)c1ccccc1F`, the max response was -7.43%.

As to `COc1ccc(NC(=O)C(c2ccncc2)n2c(=O)c(-c3cc4ccccc4[nH]3)nc3ccccc32)cc1` (stereo unspecified), the max response is 0.0077%.

On to `COc1ccc2[nH]cc(CCN3C(=O)c4ccc(C(=O)O)cc4C3=O)c2c1`, for which the max response is -70.3% (active).

As to `COC(=O)[C@]12CCCCC=C1N(Cc1ccc(Cl)cc1Cl)C(=O)[C@H](CC(=O)NCc1cccc3ccccc13)C2`, the max response was 20.1%.

Turning to `C[C@H](CO)N1C[C@H](C)[C@H](CN(C)C(=O)c2ccncc2)OCc2ccccc2-c2c(n(C)c3ccccc23)C1=O`, the max response is 0.39%.

Turning to `Cc1nc(Cl)c(C#N)c2c1CCCC2`, the max response is -4.68%.

On to `O=C(c1ccc(C(F)(F)F)cc1)N1CCC(=O)N([C@H](COCc2ccccc2)Cc2ccccc2)CC1`, for which the max response was 5.29%.

Consider `COc1cc2c(=O)n(C)c3ccccc3c2cc1OC`, for which the max response is 1.08%.

Regarding `O=C(c1ccc(CS(=O)Cc2ccccc2Cl)o1)N1CCN(c2ccccc2)CC1` (stereo unspecified), the max response was -2.59%.

Turning to `COC(=O)c1ccc(CN2C(=O)C(Cc3ccccc3)ON=C2c2ncccc2C)o1` (stereo unspecified), the max response is -4%.

On to `O=C(c1cc2c(s1)CCC2)N1CCN(c2ccccc2)CC1`, for which the max response is -53% (active).

As to `CC1=NN(c2ccccc2)C(=O)C1C(=O)c1ccc([N+](=O)[O-])cc1` (stereo unspecified), the max response is 0.85%.

Regarding `C=CCC1=C/C(=C\c2c(N)n3nc(CC(=O)N4CCOCC4)sc3nc2=O)C=C(OC)C1=O`, the max response was -61.1% (active).

`C1=C(N2CCOCC2)/C(=C/c2nc3ccccc3[nH]2)CC1`: the max response is -77.5% (active).

With `CN(CC(=O)Nc1cccc(F)c1)C(=O)CC1CCCC1`, the max response is 2.62%.

As to `CC(=O)c1nn(-c2ccccc2)c(=Nc2ccccc2)cc1C`, the max response was -0.302%.

In the case of `COc1cccc2sc(N(CCCN(C)C)C(=O)C(c3ccccc3)c3ccccc3)nc12`, the max response is 12.8%.

As for `COc1ccc(C(C#N)=C2C=CC(=NO)c3ccccc32)cc1`, the max response is -8.83%.

In the case of `C[C@H]1CN([C@@H](C)CO)C(=O)c2cc(C3=CCCCC3)cnc2O[C@@H]1CN(C)C(=O)Cc1ccccc1`, the max response was -2.83%.

Take `COc1cncc(-c2cnc3sc(NCCc4ccccn4)nn23)c1`: the max response was -5.87%.

In the case of `Cc1cc(O)c(C(=O)/C=C/c2c(F)c(F)c(F)c(F)c2F)c(=O)o1`, the max response is -77.8% (active).

With `CCOC(=O)c1ccc2c(c1)nc(C)n2CC`, the max response was 0.903%.

For `CCOc1ccc2[nH]c(C(=O)N/N=C/c3cccc(OC)c3OC)cc2c1`, the max response was 8.06%.

With `NNc1cccc(C=Cc2ccccc2)cc1=O`, the max response is -74.4% (active).

For the molecule `CCCNC(=O)C1(C)CCCN(Cc2cccc(C(F)(F)F)c2)C1` (stereo unspecified), the max response was -5.32%.

Turning to `O=C(CCCN1C(=O)/C(=C/c2ccccc2)SC1=S)Nc1ccc(O)cc1`, the max response was 0.839%.

`COc1cccc(CNC(=O)COC(=O)CN2C(=O)NC3(CCCCC3C)C2=O)c1` (stereo unspecified): the max response was -4.41%.

Take `O=C(CSc1nnc(SCc2ccc(F)cc2)s1)Nc1ccc(C(=O)O)cc1`: the max response is -51.9% (active).
